{"source": "paper PMC12864922", "about": "“TDP-43 directly inhibits mRNA accumulation in neurites through modulation of mRNA stability”", "binders": {"B1": {"name": "ENSMUSG00000028439.291|Fam219a|94:98 (ssRNA)", "RNA": "GGGAGUUCUACAGUCCGACGAUCGCUUCGAUAUCCGCAUGCUAGUGUCUCUCCUUCAGGCGCCCCACAUGCCAGCAUUUCCACCCUCUGGAUUCUCCUCACAUGUCACUCUCCAGGUGCCGGGGCCUAGAGUGGGCCACACAGAAGGAGGAGUGGGGCUGUUGGCUUAGGAAGGGAAGCGCCUCUCUGUACACCACAACCAGGAGCUGCCCACUCCCCACACCUCCAGCCCAGCUUACCUCCCCCUAGUACAGAGAUCCUAAUUAGAUAAGAAAAUGCCAAGGGAGGCAAGCCAGAGAAAGCACUCUUGCGGUCGCACUAGUGUGGAAUUCUCGGGUGUCAAGG"}, "B2": {"name": "ENSMUSG00000090935.679|Synj2bp (ssRNA)", "RNA": "GGGAGUUCUACAGUCCGACGAUCGCUUCGAUAUCCGCAUGCUAUGAACCUUGAGAUUCACCACUGUCAGGAGCUCUCUCUCUCUGCUUAGAAUCAUCCAGACAGCGGGCUGGUCAGCCCACAUUAAAUAAGAACAUGUGGGACUAGAAUUCAGUCAACAAUGACAUGUUUCAUCAGGUGGUUAAAAUGUACAGAUUCUGUUGGAAAUGUUCCAUGGUAUUUCAAUAGCCAGAAUGAAGAACUGGGCUAAGUCCAGAGCUCUGCUCUCUGAGCAUCUGCCCCAGAUACAGAGGCAGAGUAUGAACUCUUGCGGUCGCACUAGUGUGGAAUUCUCGGGUGUCAAGG"}, "B3": {"name": "ENSMUSG00000043670.52|Diras1|235:240 (ssRNA)", "RNA": "GGGAGUUCUACAGUCCGACGAUCGCUUCGAUAUCCGCAUGCUACACCAGCCUACAGUAAGGUUGGGCUCCAUCCCUGCCUCUUCACACCUCCAUAGCUUCAUCCUUUGCAGACCUCUCCCUCUAUAUCUCUUUGCUCCCCCACCCCCAUUCUAUCUGCACCCCACAACCACACACUGGAGGUUUGAUCCCUGUGGAUCUGAAAACAGGGACCUGGCUAAGGAACUGCUCAUCCCAGUCAGGCCCAGAGAGGUUACCUUGCCUCUCCAUCUCUGUCCCACACACCCCAGCCAUGCCCACUGUCCCUCUUGCGGUCGCACUAGUGUGGAAUUCUCGGGUGUCAAGG"}, "B4": {"name": "ENSMUSG00000029028.191|Lrrc47 (ssRNA)", "RNA": "GGGAGUUCUACAGUCCGACGAUCGCUUCGAUAUCCGCAUGCUACCCAUCUCUGUGCAUCCUGACUGCGCACAUCCCAUCUCCGCAUGUGUACGCAUCUGUACCAGCACACAGCUGCCAUCCCUCGAGCCACAGUGCCUGGUCCUAAGGACCCAGCAGCUGCACAGAGGACUUGGUGGCCCCGUGCCUUGCCAUCUGGCUGAGAAGAGAACCAGACCCUCAGCCUUCCCCCUCGACACCUUCUCGUUGGUGACCUCUGACCUUAAAGGACCAUUUCUACCUUCUGUAAAAGAACACCUGUUUGGCUCUUGCGGUCGCACUAGUGUGGAAUUCUCGGGUGUCAAGG"}, "B5": {"name": "ENSMUSG00000061578.1057|Ksr2 (ssRNA)", "RNA": "GGGAGUUCUACAGUCCGACGAUCGCUUCGAUAUCCGCAUGCUAUGUGAAAGUCUGAUGACUCAAAUCAAAGUUUGGUUUUUCUUUUCUACUACUCUGAAGGAAAAUCUCAGCUUGGCUAUUUCUUCAUGUUUUAAAAAUGUCUUGACUUCUCUCAGCAACCAACUUCAGGUGCCAGGAUAUGAGAUGCUAAGGUUCAGGGGUGGUGGAGGUGAUUCUAUCCAGUGGCCAGCAAUACCCAAAAGCAGCCAACCAUGAAAAUAGAGGUUUGUAAUGUACAGAAGGCUGGGGGAGCUUUCAGGGGUCUCUUGCGGUCGCACUAGUGUGGAAUUCUCGGGUGUCAAGG"}, "B6": {"name": "ENSMUSG00000043670.174|Diras1 (ssRNA)", "RNA": "GGGAGUUCUACAGUCCGACGAUCGCUUCGAUAUCCGCAUGCUACAGCAAAGUCCCUGUGUGCGGUGAUAGGACUAGUGGCUGCUGCCCUAGGGCUCUGACAGAAUCUGAGCCUCUUUGCUGGUCAUGUGUACUCUGGAGACUGUCCCCCAUGUCUGCCCUGAGUUACGGAGCCCCUGUGGUAUCUGCGAGACUGUCCAGGAGACUUGAGUGGCUCCUGGGCCUGUGUCCCACCCAGAUGAGGGUGACUUAGAAUUCUGUGUUUAUGUGCCUGUGUGUGUGGAUGGGUGUGUGUCUGUCUUGGGCUCUUGCGGUCGCACUAGUGUGGAAUUCUCGGGUGUCAAGG"}, "B7": {"name": "ENSMUSG00000029636.81|Wasf3|153:157 (ssRNA)", "RNA": "GGGAGUUCUACAGUCCGACGAUCGCUUCGAUAUCCGCAUGCUAUGAUGUCUUCCAACCAGUGGGUGAUACGUUUUCCUGUUUCUUCCCUUUGCAAAUUGAAUUCCAGGUAGAUAUGGUUGUAGAGGGGAAAGUUUAACAAAUCAGAAUGAAAUGUUUGUCUGUUUGCACACUGGGCCUGGUGGCCUCCAAGGAAAACACAACGAUCGUUUGCUUUCUCUAUCUUGGCGCUUGCAACCGAGAGCGGCCAUUUUUAUGAGGGGAGCCCUGUGGGUACUCAUGUGGAAAGUGCCCACUGACUUUGGCUCUUGCGGUCGCACUAGUGUGGAAUUCUCGGGUGUCAAGG"}, "B8": {"name": "ENSMUSG00000029028.64|Lrrc47 (ssRNA)", "RNA": "GGGAGUUCUACAGUCCGACGAUCGCUUCGAUAUCCGCAUGCUAUGGGUAUGCUGUAGAUGUCUGUGUAGGUGUGGAUAUGCUGUAGGUAUCUGGGUGUGCUGUAGGUGUCUGUGUGGGUGUGGGUGUGCUGUGGGUGUCUGUGUGGGUGUGCUGUAGGUGUCUGUAGGUGUGGGUAUGCUGCAGGUGUGGGUGUGCUGUAGAUCUCUAUAGGUGUGGGUGUGCUGUAGGGGUCUGUGUGGGUAUAGGUGUGGGUGUGCUGUAGAUUCUGUGUAACUGGUUCUUUGCUGUUUCUCUGGGUGUUUCUCUUGCGGUCGCACUAGUGUGGAAUUCUCGGGUGUCAAGG"}, "B9": {"name": "ENSMUSG00000058297.508|Spock2 (ssRNA)", "RNA": "GGGAGUUCUACAGUCCGACGAUCGCUUCGAUAUCCGCAUGCUAUAGCCUGGGAGUUCUGGCAGGAGGCAAAGUUGGUGAGAGUCCUGGGACAUCUUACCCCCAGUGUUCCACAGGAGUCGUGACCACGUGUGAUGGGUGGGCACAGGUCUGCCUUGCUCCAGCCCCCUCCCUUGGUUUCUGUUGGUACCCAUUUGGCUUUUAUCUGCUUUCUGCUUCACCACUAAGUGCGUAGGUGGGGUCUUUUGAUAUCGGCUCCCCAAAGCCCAAGCCCACAGCCCUAGGAGAGAACCAGGGGCCCAUCUCUCUUGCGGUCGCACUAGUGUGGAAUUCUCGGGUGUCAAGG"}}, "note": "Whole data set: some 9,900 sequences, median “r (bound/input frequency ratio)” near 0.7, cut for the highest 2% near 6.5. This is one part of a sample in which the highest values are shown more often than they occur."}
{"molecular_target": "TDP-43 (Homo sapiens, UniProt Q13148 1-414)", "sequence (Q13148 whole entry)": "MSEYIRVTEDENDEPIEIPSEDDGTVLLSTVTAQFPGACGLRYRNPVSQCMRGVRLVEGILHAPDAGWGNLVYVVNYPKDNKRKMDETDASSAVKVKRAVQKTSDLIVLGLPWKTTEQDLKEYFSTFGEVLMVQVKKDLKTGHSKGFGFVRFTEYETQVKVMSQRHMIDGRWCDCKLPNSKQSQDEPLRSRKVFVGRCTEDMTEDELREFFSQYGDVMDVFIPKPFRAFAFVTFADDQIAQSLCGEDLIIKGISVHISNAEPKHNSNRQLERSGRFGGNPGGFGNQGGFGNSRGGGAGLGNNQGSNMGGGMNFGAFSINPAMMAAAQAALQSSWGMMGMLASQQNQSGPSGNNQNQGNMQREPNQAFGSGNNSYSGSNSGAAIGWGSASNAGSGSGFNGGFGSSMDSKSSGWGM", "test": "RNA Bind-n-Seq with designed 260-mer pool; 25 mM Tris-HCl, 150 mM KCl, 3 mM MgCl2, BSA (printed 500 mg/mL), 20 units/mL SUPERase IN; pH not stated; 500 nM RNA pool, 1 h, 4 C; TDP-43 5, 50, 500 nM; high values mean tight binding", "conditions": "protein: recombinant; tags: SBP (GST cleaved off with PreScission; pGEX-GST-SBP)", "how_it_was_run": "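In 25 mM Tris-HCl, 150 mM KCl, 3 mM MgCl2, BSA and SUPERase IN, 500 nM of an in vitro-transcribed 260-nt 3′ UTR oligo pool was incubated for 1 h at 4 °C with SBP-tagged TDP-43 (5, 50 or 500 nM) captured on streptavidin beads. RNA remaining after washes was biotin-eluted, reverse transcribed, PCR-amplified and sequenced. Binding, R, is the bound-sample abundance of each oligo, normalized to mapped reads, divided by its abundance in input. Each duplicate used a separate, independent protein batch.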"}
{"binder": "B1", "binding signal": "0.63 R (bound/input frequency ratio)"}
{"binder": "B2", "binding signal": "0.733 R (bound/input frequency ratio)"}
{"binder": "B3", "binding signal": "2.23 R (bound/input frequency ratio)"}
{"binder": "B4", "binding signal": "0.696 R (bound/input frequency ratio)"}
{"binder": "B5", "binding signal": "0.83 R (bound/input frequency ratio)"}
{"binder": "B6", "binding signal": "5.89 R (bound/input frequency ratio)"}
{"binder": "B7", "binding signal": "5.11 R (bound/input frequency ratio)"}
{"binder": "B8", "binding signal": "5.28 R (bound/input frequency ratio)"}
{"binder": "B9", "binding signal": "0.768 R (bound/input frequency ratio)"}
